Results filed as inconclusive are left out. A number with no mark means an inactive call. Calls of active or inactive are those of the source. Calls follow the shape of the dose curve; as a rule, active = well fitted inhibition curve with a large enough effect; inconclusive = small, poorly fitted or top-dose-only effect; inactive = flat fitted curve, though single readings scatter.
Potency is read from the fitted curve at half-maximal effect.

The test concerns CP305. The test is described as follows: qHTS profiling for inhibitors of Plasmodium falciparum proliferation (AID 504749). Also: nearly all actives have a fitted effect of over 60% in size.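 As to activity, negative = inhibition: 0% = DMSO vehicle and full inhibition = artemisinin control.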 The conditions noted are these: P. falciparum in erythrocytes, SYBR Green DNA, 72 h; series mostly up to 28.7 µM; activity, negative = inhibition: at the top concentration. The procedure, abridged:
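SYBR Green fluorescence of parasite DNA, read after lysis and overnight dark incubation, measured growth over 72 h in erythrocyte culture at 0.3% parasitemia and 2.5% hematocrit. Data normalised to DMSO and 0.29 uM artemisinin, with plate-drift correction.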
A general note: qHTS replaces the single test concentration by a dilution series.
With `COC(=O)C[C@](O)(CCCC(C)(C)O)C(=O)O[C@@H]1C(OC)=C[C@]23CCCN2CCc2cc4c(cc2[C@H]13)OCO4`, the Potency was 0.0338 µM (active).
With `CC=CC1=C(C(=O)O)N2C(=O)[C@H](NC(=O)[C@H](N)c3ccc(O)cc3)[C@@H]2SC1`, the “activity, negative = inhibition” value is -8.95%.
Same read-out and setting: under `COc1cc(C(=O)NS(=O)(=O)c2ccccc2C)ccc1Cc1cn(C)c2ccc(NC(=O)OC3CCCC3)cc12` stands -12.2%; under `C[C@H]1C[C@@H]2[C@@H]([C@@H](O)C[C@@]3(C)[C@H]2CC[C@]3(O)C(=O)CO)[C@@]2(C)C=CC(=O)C=C12`, -3.42% [at 12.8 µM]; under `O=c1[nH]c(=O)n(C2CCCO2)cc1F` (centres undefined), -0.481%.
In the case of `Nc1ccn([C@@H]2CS[C@H](CO)O2)c(=O)n1`, the Potency result was “inactive”.
Regarding `CN1c2cc(O)c(N=NC(N)=O)cc2CC1S(=O)(=O)O` (centres undefined), the “activity, negative = inhibition” value is -0.18%.
In the case of `CC[C@H]1CN2CCc3cc(OC)c(OC)cc3[C@H]2C[C@@H]1C[C@@H]1NCCc2cc(OC)c(OC)cc21`, the Potency was 0.379 µM (active).
`CC(C)(C)NC(=O)[C@H]1CN(Cc2cccnc2)CCN1C[C@@H](O)C[C@@H](Cc1ccccc1)C(=O)N[C@H]1c2ccccc2C[C@H]1O`: the Potency is 13.5 µM (active).
Same read-out and setting: under `Nc1ccn([C@@H]2O[C@H](CO)[C@H](O)C2(F)F)c(=O)n1` stands 5.36 µM (active).
Consider `O=C(O)CO.[NH2-].[NH2-].[Pt+2]`, for which the “activity, negative = inhibition” value is -0.0955%.
For the compound `COC(=O)C1=C(C)NC(C)=C(C(=O)OCCN2CCN(C(c3ccccc3)c3ccccc3)CC2)C1c1cccc([N+](=O)[O-])c1` (centres undefined), the Potency was 5.36 µM (active).
Still for that read-out and setting: under `CCC1=C[C@@H]2CN(C1)Cc1c([nH]c3ccccc13)[C@@](C(=O)OC)(c1cc3c(cc1OC)N(C)[C@@H]1[C@@](O)(C(=O)OC)[C@H](OC(C)=O)[C@]4(CC)C=CCN5CC[C@]31[C@@H]54)C2` stands 3.01 µM (active).
Turning to `Nc1ccc(S(=O)(=O)Nc2ncccn2)cc1`, the “activity, negative = inhibition” value was 5.85% [at 12.8 µM].

The record behind these values is PubChem BioAssay (NCATS).
